# ChEMBL document CHEMBL4513151, “CO-ADD screening of Institut Català d'Investigació Química (Spain) compounds”
# Several values for one entry are separate records, joined by “and”; a condition that tells them apart may be missing. Equal values may be shown once. Potency and affinity values are given separately.
# Columns and labels:
# Klebsiella pneumoniae = details: Concentration 32 ug.mL-1; ASSAY_TEST Inhibition of Bacterial Growth; detection method Absorption (OD600); MEDIA CAMHB; plate type 384well; NBS; CORNING #3640; time 18 hr, 32 ug/mL
# Cryptococcus neoformans = details: Concentration 32 ug.mL-1; ASSAY_TEST Inhibition of Fungal Growth; detection method Resazurin; Absorption (OD600-OD570); plate type 384well; NBS; CORNING #3640; 32 ug/mL
structure (smiles),measurement,setting,value
C[C@]12CC[C@@](c3ccc(C(F)(F)F)cc3)(O1)[C@H]1C=C[C@H](OC(=O)c3ccccc3)[C@H]12,Inhibition,Klebsiella pneumoniae,10.18% and 19.4%
C[C@]12CC[C@@](C3CC3)(O1)[C@H]1C=C[C@H](OC(=O)c3ccccc3)[C@H]12,Inhibition,Klebsiella pneumoniae,19.23% and 15.4%
C[C@]12CC[C@@](c3ccccc3)(O1)[C@H]1C=C[C@H](OC(=O)c3ccccc3)[C@H]12,Inhibition,Cryptococcus neoformans,-55.26% and -63.64%
